Data from PubChem BioAssay AID2315 (National Center for Advancing Translational Sciences (NCATS), 2010).
About 27,000 (9.3%) of roughly 290,000 compounds were called active. The full list was thinned out, with actives kept by preference. Values without a mark were called inactive. No stated cut-off is given here; in the data, active means inhibition mostly above about 28% (no sharp cut-off); inactive means mostly below about 43%.

Experiment: A qHTS for Small Molecule Inhibitors of Shiga Toxin; further: 0% is about no effect
Settings: Vero cells, Shiga toxin protein synthesis inhibition reporter; at 38.7 µM, hits give high values
`CCc1ccc(NC(=O)CC2C(=O)NCCN2C(=S)Nc2ccccc2)cc1` (centres undefined) gave an inhibition of 1.19%.
For `CN1C(=O)/C(=C/C=C2\SCCN2C)OC1=S`, the inhibition was 70.4% (active).
In the case of `O=C(C1CC(=O)N(c2ccc(F)cc2)C1)N1CCN(c2ccccc2)CC1` (centres undefined), the inhibition was -5.65%.
`O=C(NC(=S)Nc1ccc(NC(=O)c2cccs2)cc1)c1ccc([N+](=O)[O-])cc1` showed an inhibition of 36.1%.
`O=C(c1cc2c(s1)CCC2)N1CCN(c2ccccc2)CC1` showed an inhibition of 44.1%.
`C/C(=N/OC(=O)c1cccc(C(F)(F)F)c1)c1cnccn1` showed an inhibition of -18.2%.
With `Cc1cc(C(=O)N/N=C/c2ccccc2[N+](=O)[O-])c(C)o1` the inhibition was 72.5% (active).
For `COc1cccc(NC(C)=[N+](C)CCNS(=O)(=O)c2ccc(Cl)cc2)c1`, the inhibition was 119% (active).
For `Cc1nc(Cl)cc(N/N=C/c2ccccc2)n1`, the inhibition was 47.5%.
For `COC(=O)c1c(NC(=O)c2ccccc2F)sc2c1C(C(=O)OC)CC2` (centres undefined), the inhibition was -16.3%.
With `Cc1c(C)c(C)c(S(=O)(=O)NCCc2ccccn2)c(C)c1C` the inhibition was -12.6%.
`CCn1c(SCC(=O)NC2=NCCS2)nnc1C(C)NC(=O)c1ccccc1F` (centres undefined) showed an inhibition of -15.6%.
`CCN(CC)CCN1C(=O)C(=O)/C(=C(/O)c2ccccc2)C1c1ccccc1F` (centres undefined) gave an inhibition of 19.4%.
Compound `C=CCn1c(CNS(=O)(=O)c2ccc(Br)cc2)nnc1SC` has an inhibition of -6.56%.
For `CC(C)Oc1ccc(CN2CCC(n3nccc3NC(=O)c3cccnc3)CC2)cc1`, the inhibition was -10.5%.
For `CC(=O)Nc1ccccc1NC(=O)c1cc(C)cc(C)c1`, the inhibition was -6.09%.
For `Cc1ccc(NC(=S)N2CCCC(c3ccccc3)=N2)cc1`, the inhibition was -2.73%.
`CCNC(=O)Nc1ccc(S(=O)(=O)Nc2cnc(C)nc2C)cc1` showed an inhibition of -5.43%.
For `Cc1cccc(C)c1NC(=O)CS(=O)CC(=O)N1CCN(c2ccccc2)CC1` (centres undefined), the inhibition was -9.06%.
In the case of `Oc1ccc(-c2csc(Nc3cccnc3)n2)cc1`, the inhibition was 121% (active).
Compound `NC(=O)c1nsc(C(=O)N(CCCN2CCOCC2)C(C(=O)NC2CCCCC2)c2ccc(Cl)cc2)c1N` (centres undefined) has an inhibition of -2.14%.
For `CCCC(=O)N1c2ccc(-c3csc(N)n3)cc2CC1C` (centres undefined), the inhibition was 71.3% (active).
With `Cc1c(CC(=O)NCC(=O)NCC(=O)O)c(=O)oc2cc3oc4c(c3cc12)CCCC4` the inhibition was 2.91%.
Work on `COC(=O)CCc1ccccc1S(=O)(=O)N(CCC(=O)OC)Cc1ccccc1` yielded an inhibition of -5.55%.
Work on `COCCn1c(N)c(NCc2ccccc2)c(=O)[nH]c1=O` yielded an inhibition of -3.86%.
Compound `COc1ccc(CCNC(=O)C2CCCN2C(=O)Nc2ccccc2)cc1OC` (centres undefined) has an inhibition of 9.89%.
With `COc1ccc(-n2nnnc2-c2nc3ccccc3s2)cc1` the inhibition was 77.2% (active).
In the case of `O=C(COc1ccc(Cl)cc1)Nc1ccc2c(c1)OCO2`, the inhibition was 71.8% (active).
In the case of `COc1ccc(C(=O)/C=C/c2cccnc2)c(OC)c1`, the inhibition was 0.985%.
In the case of `Cc1ccc(NC(=O)c2sc3nc(N)c(C#N)cc3c2N)cc1`, the inhibition was 63.4% (active).
Work on `CCCc1cc(=O)oc2c(C)c(OC(C)C(=O)NCC(O)c3ccccc3)ccc12` (centres undefined) yielded an inhibition of -4.11%.
Work on `CCc1nnc(NC(=O)c2cccc(S(=O)(=O)N(C)c3ccc(OC)cc3)c2)s1` yielded an inhibition of -10.6%.
`COc1ccc(N2CCN(C(=O)c3ccc4c(Cl)c5c(nc4c3)CCCC5)CC2)cc1` gave an inhibition of -17.4%.
`COC(=O)c1cc(-c2cccs2)nc2ccccc12` gave an inhibition of -1.63%.
With `O=c1c2cc(Br)ccc2nc(-c2cccc(Cl)c2)n1O` the inhibition was 0.78%.
`CCOc1ccc(C(=O)Nc2ccncc2)cc1` showed an inhibition of 77.7%.
With `COc1ccc(Nc2ncnc3sc(-c4ccccc4)cc23)c(OC)c1` the inhibition was 4.65%.
`O=C(CN1C(=O)COc2ccc(Cl)cc21)N1CCOCC1` showed an inhibition of -1.98%.
Work on `CCc1nc(SCC(=O)Nc2ccccc2OC)n[nH]1` yielded an inhibition of -3.11%.
Work on `Cc1nc2cc3c(cc2s1)OCO3` yielded an inhibition of 13.4%.
In the case of `Oc1ccc(N=Nc2nccs2)c(O)c1`, the inhibition was 58.3% (active).
Work on `COc1ccccc1CN1CCN(C(c2ccccc2)c2ccccc2)CC1` yielded an inhibition of -13%.
For `COc1ccccc1N=C(C)C1=C(O)COC1=O`, the inhibition was -4.84%.
In the case of `Cc1ccc(NC(=O)Nc2cccnc2)cc1`, the inhibition was 29% (active).
For `CCOc1ccc(/C=N/Nc2nncc(-c3ccccc3)n2)cc1OC`, the inhibition was 8.48%.
Compound `COc1ccccc1C(=O)NC(=S)NC12CC3CC(CC(C3)C1)C2` has an inhibition of -21.8%.
Compound `CCCc1nc(-c2cc3cc(C)ccc3[nH]c2=O)no1` has an inhibition of -2.41%.
Compound `CCCCc1cc(=O)oc2c(C)c(OCC(=O)N3CCC(C(N)=O)CC3)ccc12` has an inhibition of 6.85%.
`CC1CCCC(NC(=O)CN2CCN(Cc3ccc(Cl)cc3)C2=O)C1C` (centres undefined) showed an inhibition of -12.5%.
Work on `Cc1ccc(C(CNC(=O)Nc2cccc(C)c2)N2CCN(C)CC2)cc1` (centres undefined) yielded an inhibition of 1.35%.
For `COc1cc(OC)cc(-c2nnc(SCC(=O)Nc3ccc(C(=O)O)cc3)s2)c1`, the inhibition was -9.81%.
With `CCNC(=O)CSc1nc(-c2ccccc2)cs1` the inhibition was 74.3% (active).
`COc1ccc(CCNc2nc(-c3cccc(NC(C)=O)c3)cs2)cc1OC` showed an inhibition of 0.41%.
Work on `O=C(COc1ccc2c3c(c(=O)oc2c1)CCCC3)NCC(O)c1ccccc1` (centres undefined) yielded an inhibition of -3.53%.
`COc1ccc2nc(Nc3nc(-c4cc5ccccc5oc4=O)cs3)sc2c1` showed an inhibition of 61.7%.
Work on `COc1cccc(C(C(=O)NC2CCCC2)N(C(=O)c2ccco2)c2cccc(C(C)=O)c2)c1OC` (centres undefined) yielded an inhibition of -12.2%.
In the case of `O=C(Nc1cccc(Cl)c1N1CCOCC1)c1cccnc1`, the inhibition was -2.36%.
In the case of `CCC(NC(=O)c1cc(COc2ccc(F)c(F)c2)on1)c1ccncc1` (centres undefined), the inhibition was 52.5% (active).
`O=C(Nc1nnc(CCc2ccccc2)s1)C1CCCO1` (centres undefined) showed an inhibition of 39.5%.
Compound `COc1ccc(NC(=O)C(C)SCc2ccccc2)cc1` (centres undefined) has an inhibition of 40.5%.
`COc1ccc(CN2CN(C3CCCC3)CSC2=S)cc1` showed an inhibition of 17.5%.
For `C/C(CC(=O)NC(C)(C)C)=N\NC(=O)c1ccco1`, the inhibition was 70.6% (active).
`CCC(=O)NC(=S)Nc1ccc(NC(=O)c2ccco2)c(Cl)c1` gave an inhibition of 46.1%.
In the case of `O=C(CC1C(=O)NCCN1Cc1ccc(-c2ccccc2)cc1)NCC1CCOCC1` (centres undefined), the inhibition was -14.6%.
